Experimental data from PubChem BioAssay (Tox21).
Results filed as inconclusive are left out. Active and inactive are the calls of the source. Unless noted, calls follow the shape of the dose curve; as a rule, active = well fitted curve in the direction sought with a large enough effect in the repeat runs; inconclusive = weak or mixed curves; inactive = no such curve, though single readings can be large; an effect the other way counts as inactive or inconclusive.

How the values were obtained:
[1] = qHTS assay to identify small molecule agonists of the peroxisome proliferator-activated receptor delta (PPARd) signaling pathway - cell viability counter screen (AID 743211); also: nearly all actives have a fitted effect of over 55% in size
Procedure, shortened: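 Read-out: CellTiter-Glo luminescence, 30 min RT, measured in the same wells as the beta-lactamase reporter. Cells: GeneBLAzer PPAR delta UAS-bla HEK293H, 3000 cells/well, compound exposure 17 h at 37C.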

[2] = target: Peroxisome proliferator-activated receptor delta (Homo sapiens) (UniProt Q03181); test: qHTS assay to identify small molecule agonists of the peroxisome proliferator-activated receptor delta (PPARd) signaling pathway (AID 743212; calls by dose curve)
Sequence of Peroxisome proliferator-activated receptor delta (Homo sapiens) (Q03181 whole entry, looked up): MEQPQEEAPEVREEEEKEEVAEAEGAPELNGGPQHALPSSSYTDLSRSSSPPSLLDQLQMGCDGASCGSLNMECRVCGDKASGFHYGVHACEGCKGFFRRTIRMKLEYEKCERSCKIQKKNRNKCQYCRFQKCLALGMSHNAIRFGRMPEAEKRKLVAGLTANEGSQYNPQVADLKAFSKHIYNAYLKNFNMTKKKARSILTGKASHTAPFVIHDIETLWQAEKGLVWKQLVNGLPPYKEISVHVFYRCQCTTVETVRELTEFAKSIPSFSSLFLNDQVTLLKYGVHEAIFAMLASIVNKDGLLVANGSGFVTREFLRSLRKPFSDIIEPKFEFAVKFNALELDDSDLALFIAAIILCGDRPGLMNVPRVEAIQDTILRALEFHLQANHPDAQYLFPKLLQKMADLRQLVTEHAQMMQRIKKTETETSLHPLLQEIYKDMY
Procedure, shortened: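 Cells expressing a UAS-driven beta-lactamase reporter (PPARd-bla HEK293H) were given test compounds after a 5 h settle and kept at 37 C. Reporter activity was then measured as FRET fluorescence using LiveBLAzer B/G substrate.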

[3] = qHTS assay to identify small molecule antagonists of the peroxisome proliferator-activated receptor delta (PPARd) signaling pathway - cell viability counter screen (AID 743213); also: nearly all actives have a fitted effect of over 50% in size
Procedure, shortened: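 In this counter screen, HEK293H cells carrying a UAS-beta-lactamase reporter are co-treated with test compounds and 300 nM L165041 (final) for 17 h at 37 C; cell viability is quantified by CellTiter-Glo luminescence.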

[4] = target: Peroxisome proliferator-activated receptor delta (Homo sapiens) (UniProt Q03181); test: qHTS assay to identify small molecule antagonists of the peroxisome proliferator-activated receptor delta (PPARd) signaling pathway (AID 743215; active = well fitted inhibition curve with a large enough effect in the signal ratio in the repeat runs, not every such curve was filed as active; the % refers to the signal ratio;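 also: cells stimulated with agonist L165041 at 300 nM final during compound exposure; series mostly up to about 62 µM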)
Procedure, shortened: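 HEK293H GeneBLAzer PPARd UAS-bla reporter cells; cpd + L165041 300 nM final, 17 h 37 C; LiveBLAzer B/G FRET substrate 2 h RT; fluorescence intensity read-out. Antagonist mode.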

[5] = target: Bile acid receptor (Homo sapiens) (UniProt Q96RI1); test: qHTS assay to identify small molecule antagonists of the farnesoid-X-receptor (FXR) signaling pathway (AID 743217; active = well fitted inhibition curve with a large enough effect in the signal ratio in the repeat runs, not every such curve was filed as active; the % refers to the signal ratio)
Sequence of Bile acid receptor (Homo sapiens) (Q96RI1 whole entry, looked up): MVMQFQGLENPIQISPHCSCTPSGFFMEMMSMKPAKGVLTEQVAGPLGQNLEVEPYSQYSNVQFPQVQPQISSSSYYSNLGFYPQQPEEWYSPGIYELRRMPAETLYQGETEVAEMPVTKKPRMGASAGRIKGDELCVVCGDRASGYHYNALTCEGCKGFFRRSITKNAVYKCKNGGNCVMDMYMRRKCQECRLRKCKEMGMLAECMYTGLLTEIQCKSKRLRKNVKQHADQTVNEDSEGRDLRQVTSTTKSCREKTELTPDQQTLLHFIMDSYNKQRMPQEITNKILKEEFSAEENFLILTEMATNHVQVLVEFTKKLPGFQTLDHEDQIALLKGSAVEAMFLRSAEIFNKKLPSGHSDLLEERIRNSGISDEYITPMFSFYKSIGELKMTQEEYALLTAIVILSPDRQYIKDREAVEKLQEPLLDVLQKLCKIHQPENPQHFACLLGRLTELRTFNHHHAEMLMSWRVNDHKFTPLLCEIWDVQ
Procedure, shortened: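 Read-out: beta-lactamase FRET fluorescence (LiveBLAzer B/G substrate, 2 h, room temperature) in GeneBLAzer FXR-UAS-bla HEK 293T cells. Compounds were co-dosed with 50 uM chenodeoxycholic acid (final) and incubated 16 h at 37 °C.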

[6] = qHTS assay to identify small molecule agonists of the farnesoid-X-receptor (FXR) signaling pathway - cell viability counter screen (AID 743218); also: nearly all actives have a fitted effect of over 45% in size
Procedure, shortened: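 Luminescence from CellTiter-Glo, read after 30 min at RT, reports viability of GeneBLAzer FXR-UAS-bla HEK 293T cells treated 16 h with compounds in the wells used for the beta-lactamase reporter.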

[7] = target: Bile acid receptor (Homo sapiens) (UniProt Q96RI1); test: qHTS assay to identify small molecule agonists of the farnesoid-X-receptor (FXR) signaling pathway (AID 743220; active = well fitted activation curve with a large enough effect in the signal ratio in the repeat runs, not every such curve was filed as active; the % refers to the signal ratio)
Procedure, shortened: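 FXR-UAS-bla HEK 293T cells carrying a UAS-driven beta-lactamase reporter were plated for 5 h at 37C/5% CO2, then exposed to DMSO-dissolved Tox21 10K compounds for 16 h at 37C. A LiveBLAzer B/G FRET substrate was loaded for 2 h at room temperature before fluorescence reading.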

[8] = qHTS assay to identify small molecule antagonists of the farnesoid-X-receptor (FXR) signaling pathway - cell viability counter screen (AID 743221; active = well fitted cell-killing curve with a large enough effect in the repeat runs, not every such curve was filed as active; also: nearly all actives have a fitted effect of over 50% in size)
Procedure, shortened: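 HEK 293T FXR-bla cells, 5 h pre-incubation; compound + CDCA 50 uM final, 16 h, 37 C; beta-lactamase FRET read first, then CellTiter-Glo luminescence, 30 min RT.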

[9] = target: Vitamin D3 receptor (Homo sapiens) (UniProt P11473); test: qHTS assay to identify small molecule antagonists of the vitamin D receptor (VDR) signaling pathway (AID 743223; active = well fitted inhibition curve with a large enough effect in the signal ratio in the repeat runs, not every such curve was filed as active; the % refers to the signal ratio)
Sequence of Vitamin D3 receptor (Homo sapiens) (P11473 whole entry, looked up): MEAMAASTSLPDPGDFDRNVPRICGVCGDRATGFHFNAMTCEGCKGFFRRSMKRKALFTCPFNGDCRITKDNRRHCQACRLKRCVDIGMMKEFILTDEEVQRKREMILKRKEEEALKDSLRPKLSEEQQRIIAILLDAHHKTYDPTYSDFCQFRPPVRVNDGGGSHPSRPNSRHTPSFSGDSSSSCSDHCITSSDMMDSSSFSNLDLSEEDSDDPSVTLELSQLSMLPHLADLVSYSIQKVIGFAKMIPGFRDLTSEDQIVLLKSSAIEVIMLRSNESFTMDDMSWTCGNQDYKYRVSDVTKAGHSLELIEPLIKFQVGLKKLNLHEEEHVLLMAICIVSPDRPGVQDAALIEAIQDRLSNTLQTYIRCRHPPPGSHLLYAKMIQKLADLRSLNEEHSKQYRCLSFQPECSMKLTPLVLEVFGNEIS
Procedure, shortened: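 Beta-lactamase reporter read-out: FRET substrate fluorescence after 2 h at room temperature, following 16 h exposure of VDR-bla cells to test compound plus 3 nM (final) 1alpha,25-dihydroxyvitamin D3 agonist at 37C.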

[10] = target: Vitamin D3 receptor (Homo sapiens) (UniProt P11473); test: qHTS assay to identify small molecule agonists of the vitamin D receptor (VDR) signaling pathway (AID 743222; calls by dose curve)
Procedure, shortened: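 Beta-lactamase reporter readout (LiveBLAzer B/G FRET, 2 h RT) in VDR-bla cells after 16 h compound treatment at 37C, 5% CO2; cells pre-incubated 4 h before pin transfer of DMSO solutions.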
% is scaled to controls: 0 for no effect and ±100 for the full control effect.

N[C@@H](CCC(=O)Nc1ccc([N+](=O)[O-])cc1)C(=O)O
inactive: outcome [1] | outcome [2] | outcome [3] | outcome [4] | Potency [5] | Potency [6] | Potency [7] | outcome [8] | outcome [9]

O=C1c2ccccc2C(=O)C1c1ccccc1
inactive: outcome [1] | outcome [2] | outcome [3] | outcome [4] | Potency [5] | Potency [6] | Potency [7] | outcome [8]

C[C@@H](O)[C@H]1C(=O)N2C(C(=O)O)=C(SCCN=CN)C[C@H]12
inactive: outcome [1] | outcome [2] | outcome [3] | outcome [4] | Potency [5] | Potency [6] | Potency [7] | outcome [8]

CCCCCCCCC(=O)Cl
inactive: outcome [1] | outcome [2] | outcome [3] | outcome [4] | Potency [5] | Potency [6] | Potency [7] | outcome [8] | outcome [10]

C=CCCCCCCCCCCCC
inactive: outcome [1] | outcome [2] | outcome [3] | outcome [4] | Potency [5] | Potency [6] | Potency [7] | outcome [8] | outcome [10] | outcome [9]

C[Si](C)=O
inactive: activity change, negative = cytotoxicity [1] 1.6% [at 5.95 µM] | activation [2] 0.307% [at 5.95 µM] | viability change, negative = cytotoxic [3] -0.681% [at 6.26 µM] | ratio activity, negative = inhibition [4] 22.7% [at 6.26 µM] | activity change, negative = inhibition [5] 6.53% [at 5.95 µM] | activation [7] 2.56% [at 5.95 µM] | activity change, negative = cytotoxicity [8] -2.54% [at 5.95 µM]

Cc1nc2n(c(=O)c1CCN1CCC(c3noc4cc(F)ccc34)CC1)CCC[C@H]2O
inactive: outcome [1] | outcome [2] | outcome [3] | outcome [4] | Potency [5] | Potency [7] | outcome [8] | outcome [10] | outcome [9]

COc1cc(N)ccc1C
inactive: outcome [1] | outcome [2] | outcome [3] | outcome [4] | Potency [5] | Potency [6] | Potency [7] | outcome [8] | outcome [10] | outcome [9]

BrCCCCCBr
inactive: outcome [1] | outcome [2] | outcome [3] | outcome [4] | Potency [5] | Potency [7] | outcome [8] | outcome [10] | outcome [9]

COc1cc(C(=S)N2CCOCC2)cc(OC)c1OC
inactive: outcome [1] | outcome [2] | outcome [3] | outcome [4] | Potency [5] | Potency [6] | Potency [7] | outcome [8] | outcome [10] | outcome [9]

O=C(c1ccc(O)cc1)c1ccc(O)c(O)c1O
inactive: outcome [1] | outcome [2] | outcome [3] | outcome [4] | Potency [5] | Potency [6] | Potency [7] | outcome [9]

CCOC(=O)CC(=O)c1ccccc1
inactive: outcome [1] | outcome [2] | outcome [3] | outcome [4] | Potency [6] | outcome [8] | outcome [10] | outcome [9]

COCCOCCOCCOCCOCCO
inactive: outcome [1] | outcome [2] | outcome [3] | outcome [4] | Potency [6] | outcome [8] | outcome [10] | outcome [9]

COc1ccc(C2CNC(=O)C2)cc1OC1CCCC1 (stereo not drawn)
inactive: outcome [1] | outcome [2] | outcome [3] | outcome [4] | outcome [8] | outcome [9]

Cc1cc(NC(=O)C2=C(O)c3ccccc3S(=O)(=O)N2C)no1
inactive: outcome [1] | outcome [2] | outcome [3] | outcome [4] | outcome [8]

CCNC(=O)C1CC(C)CCC1C(C)C (stereo not drawn)
inactive: outcome [1] | outcome [2] | outcome [3] | outcome [4] | Potency [6] | outcome [8] | outcome [10] | outcome [9]

CC(C)N(c1ccccc1)C(C)C
inactive: outcome [1] | outcome [2] | outcome [3] | outcome [4] | Potency [6] | outcome [8] | outcome [10]

CCCCCCOC(=O)CC
inactive: outcome [1] | outcome [2] | outcome [3] | Potency [5] | Potency [6] | Potency [7] | outcome [8] | outcome [10] | outcome [9]

C=CC(OCC)OCC
inactive: outcome [1] | outcome [2] | outcome [3] | outcome [4] | Potency [6] | outcome [8] | outcome [10] | outcome [9]

COc1cc2c(cc1OC)C(=O)CC2
inactive: outcome [1] | outcome [2] | outcome [3] | outcome [4] | Potency [6] | outcome [8] | outcome [10] | outcome [9]

CCCCN
inactive: outcome [1] | outcome [2] | outcome [3] | outcome [8] | outcome [10]

CC(C)(C)NC(N)=O
inactive: outcome [1] | outcome [2] | outcome [3] | outcome [4] | outcome [8] | outcome [10] | outcome [9]

Cc1cc2cc3c(C)cc(=O)oc3c(C)c2o1
inactive: outcome [1] | outcome [2] | outcome [3] | outcome [4] | Potency [6] | outcome [8] | outcome [10] | outcome [9]

CC(C)NCC(O)COc1cccc2[nH]ccc12 (stereo not drawn)
inactive: outcome [1] | outcome [2] | outcome [3] | outcome [4] | Potency [6] | outcome [8] | outcome [9]

O=C1c2ccccc2C(=O)c2cc(S(=O)(=O)O)ccc21
inactive: outcome [1] | outcome [2] | outcome [3] | outcome [4] | outcome [8] | outcome [9]

COc1ccc(OC)c(Cl)c1
inactive: outcome [1] | outcome [2] | outcome [3] | outcome [4] | Potency [6] | outcome [8]

CC(C)(C)c1cc(CCC(=O)NN)cc(C(C)(C)C)c1O
inactive: outcome [1] | outcome [2] | outcome [3] | Potency [6] | outcome [8] | outcome [9]

CC(C)CC(=O)O
inactive: outcome [1] | outcome [2] | outcome [3] | outcome [4] | Potency [6] | outcome [8] | outcome [10] | outcome [9]

CCCCCCCCSCC
inactive: outcome [1] | outcome [2] | outcome [3] | outcome [4] | outcome [8] | outcome [10]
